Measured values reported in PubChem BioAssay (EPA / NIEHS).
Records with an inconclusive call do not appear. Calls of active or inactive are those of the source. How the source made its calls, unless noted: active means hit-call score of the fitted dose curve at least 0.9, where 1 is the maximum; inconclusive means response in the unintended direction; inactive means score below 0.9.

Key:
[1] = read-out: UDP glucuronosyltransferase (UGT1A6), UGT1A6 (gene 54578); assay: LTEA_HepaRG_UGT1A6: Life Technologies and Expression Analysis (LTEA) Assay for UDP glucuronosyltransferase (UGT1A6) using HepaRG (AID 2283539; active means hit-call score of the fitted dose curve at least 0.9, where 1 is the maximum; inactive means score below 0.9); conditions: mRNA level, 48 h; actives raise or lower the signal
Outline: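 Expression was quantified by TaqMan qRT-PCR on Fluidigm arrays with ACTB/GAPDH/POLR2A normalization and bidirectional fitting against 0.5% DMSO. HepaRG cells (~100,000/well) were treated in duplicate for 48 h at eight half-log concentrations up to 100 uM in serum-free induction medium.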

[2] = read-out: X-box binding protein 1 (XBP1), XBP1 (gene 7494); assay: LTEA_HepaRG_XBP1: Life Technologies and Expression Analysis (LTEA) Assay for X-box binding protein 1 (XBP1) using HepaRG (AID 2283540; active means hit-call score of the fitted dose curve at least 0.9, where 1 is the maximum; inactive means score below 0.9); conditions: mRNA level, 48 h; actives raise or lower the signal
Outline: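 XBP1 transcript by qRT-PCR (housekeeping-normalized: ACTB, GAPDH, POLR2A) after 48 h chemical treatment of HepaRG cells, 8-point half-log series topping at 100 uM, vehicle 0.5% DMSO. Gain and loss of signal fitted relative to DMSO.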

[3] = LTEA_HepaRG_LDH_cytotoxicity: Cytotoxicity Assessment in the Life Technologies and Expression Analysis (LTEA) Assay (AID 2283563);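 on AC50: LDH activity released into spent culture medium as a marker of cell death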
Outline: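 LDH release into culture medium read after 48 h chemical treatment of HepaRG cells. Duplicate wells, eight-point half-log series topping at 100 uM, 0.5% DMSO vehicle and baseline.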

[4] = Tanguay_ZF_120hpf_MORT_legacy: (Legacy) Oregon State University Tanguay Lab 120 Hour Post-fertilization zebrafish Assay for Mortality (AID 2283633);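 on AC50: fitted as increase in binary mortality versus DMSO negative control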
Outline: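 Static waterborne exposure from 6 to 120 hpf at 28C of single dechorionated wild-type (5D) embryos per well, 0.64% DMSO final. Death recorded present/absent by brightfield at 24 and 120 hpf.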

[5] = Tanguay_ZF_120hpf_YSE_legacy: (Legacy) Oregon State University Tanguay Lab 120 Hour Post-fertilization zebrafish Assay for Yolk Sac Edema (AID 2283634);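 on AC50: actives raise the incidence of yolk sac edema above the DMSO baseline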
Outline: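 Presence or absence of yolk sac edema was recorded at 120 hpf in surviving larvae. These were wild-type Tropical 5D embryos, chorion removed at 4 hpf, held in static exposure at 28C from 6 hpf with 0.64% DMSO vehicle.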

[6] = Tanguay_ZF_120hpf_AXIS_legacy: (Legacy) Oregon State University Tanguay Lab 120 Hour Post-fertilization zebrafish Assay for Body Axis Malformation (AID 2283635);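 on AC50: potency for an increased fraction of larvae scored with body axis malformation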
Outline: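 Binary scoring of axis defects at 120 hpf under brightfield, fitted positive versus DMSO. Tropical 5D embryos, chorion removed by pronase at 4 hpf, were singly exposed in sealed, dark plates at 28C from 6 hpf; DMSO 0.64% final.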

[7] = Tanguay_ZF_120hpf_EYE_legacy: (Legacy) Oregon State University Tanguay Lab 120 Hour Post-fertilization zebrafish Assay for Eye Malformation (AID 2283636);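 further: binary presence or absence of eye malformation scored by brightfield in 120 hpf larvae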
Outline: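 5D wild-type embryos, pronase-dechorionated at 4 hpf; static exposure 6–120 hpf, 28C, dark; DMSO 0.64% final; 5uM trimethyltin chloride positive control. Binary eye-defect scoring at 120 hpf; dead embryos not scored.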

[8] = Tanguay_ZF_120hpf_SNOU_legacy: (Legacy) Oregon State University Tanguay Lab 120 Hour Post-fertilization zebrafish Assay for Snout Malformation (AID 2283637)
Outline: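 Binary brightfield scoring of snout malformation at 120 hpf. Dechorionated 5D wild-type embryos, one per well, static exposure from 6 hpf at 28C, sealed and dark; final DMSO 0.64% (vol/vol), DMSO as baseline; 5uM trimethyltin chloride positive control.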

[9] = Tanguay_ZF_120hpf_JAW_legacy: (Legacy) Oregon State University Tanguay Lab 120 Hour Post-fertilization zebrafish Assay for Jaw Malformation (AID 2283638);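 on AC50: active means more embryos with jaw malformation than DMSO controls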
Outline: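 Binary jaw-malformation call at 120 hpf by brightfield microscopy. Embryos (Tropical 5D strain, chorion removed at 4 hpf) were dosed statically at 6 hpf, one per well, at 28C with 0.64% DMSO. Embryos that died were not scored.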

[10] = Tanguay_ZF_120hpf_OTIC_legacy: (Legacy) Oregon State University Tanguay Lab 120 Hour Post-fertilization zebrafish Assay for Otic Vesicle Malformation (AID 2283639)
Outline: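 Brightfield scoring at 120 hpf, binary present/absent; DMSO negative control, 5uM trimethyltin chloride positive control. Static exposure at 28C, final DMSO 0.64% (vol/vol). Dead embryos not scored for malformation.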

[11] = Tanguay_ZF_120hpf_PE_legacy: (Legacy) Oregon State University Tanguay Lab 120 Hour Post-fertilization zebrafish Assay for Pericardial Edema (AID 2283640);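 on AC50: potency for increased incidence of pericardial edema versus DMSO baseline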
Outline: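 Scoring was binary, by brightfield microscopy at 120 hpf, and skipped where mortality occurred. Wild-type embryos were kept under sealed, foil-covered static exposure at 28C in 0.64% (vol/vol) DMSO.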

[12] = ATG_XTT_Cytotoxicity: Cytotoxicity Assessment in the Attagene TRANS-FACTORIAL HepG2 Assay (AID 2283584)
Outline: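 Viability endpoint from XTT after 24 h chemical exposure of reporter-transfected human HepG2 liver cells; signal loss fitted relative to DMSO negative control.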

[13] = target: Cellular tumor antigen p53 (Homo sapiens) (UniProt P04637); assay: TOX21_p53_BLA_p2_ratio: Tox21 HCT-116 p53 Agonism Beta-lactamase Assay, Ratio, Phase 2 (AID 2283592)
Outline: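 Read-out is the blue/green (460/530 nm, 405 nm excitation) ratio after 2 h CCF4-AM loading, fitted as gain versus DMSO. Compounds, pinned at 217-fold dilution from DMSO stocks, stayed 16 h on HCT-116 beta-lactamase reporter cells seeded 5 h earlier.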

[14] = target: Cellular tumor antigen p53 (Homo sapiens) (UniProt P04637); assay: TOX21_p53_BLA_p3_ratio: Tox21 HCT-116 p53 Agonism Beta-lactamase Assay, Ratio, Phase 3 (AID 2283596)
Outline: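 Cells were seeded at 4000/well, rested 5 h at 37C, then dosed with DMSO compound solutions (217-fold dilution) for 16 h. CCF4-AM substrate was loaded for 2 h at room temperature, and the 460/530 nm emission ratio was fitted for gain of signal versus DMSO.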

[15] = TOX21_p53_BLA_p4_viability: Viability Assessment in the Tox21 HCT-116 p53 Agonism Beta-lactamase Assay, Phase 4 (AID 2283597);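 further: hits lower the luminescence signal meaning cytotoxicity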
Outline: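 Cytotoxicity as reduced cellular ATP (CellTiter-Glo luminescence, 30 min room temperature), measured in the same wells following the CCF4 FRET p53 reading. Human HCT-116 cells received compounds in DMSO (217-fold dilution) for 16 h.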

[16] = target: Cellular tumor antigen p53 (Homo sapiens) (UniProt P04637); assay: TOX21_p53_BLA_p5_ratio: Tox21 HCT-116 p53 Agonism Beta-lactamase Assay, Ratio, Phase 5 (AID 2283599)
Outline: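 HCT-116 p53-bla cells (4000/well) plated 5 h, dosed with compound (217-fold DMSO dilution) for 16 h at 37 C; CCF4-AM substrate 2 h at room temperature. Activity is the 460/530 nm emission ratio (405 nm excitation), fitted in gain-of-signal direction versus DMSO.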

[17] = TOX21_p53_BLA_p5_viability: Viability Assessment in the Tox21 HCT-116 p53 Agonism Beta-lactamase Assay, Phase 5 (AID 2283600)
Outline: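 Viability came from CellTiter-Glo ATP luminescence, read after 30 min at room temperature. Before this, HCT-116 p53-bla cells (4000/well) had 16 hours of compound exposure at 37C, with DMSO stocks diluted 217-fold on transfer.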

[18] = target: Cellular tumor antigen p53 (Homo sapiens) (UniProt P04637); assay: TOX21_p53_BLA_p4_ratio: Tox21 HCT-116 p53 Agonism Beta-lactamase Assay, Ratio, Phase 4 (AID 2283601)
Outline: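 HCT-116 p53 beta-lactamase reporter cells (4000/well) preincubated 5 h, then compound (217-fold dilution of DMSO stock) for 16 h at 37C. CCF4-AM substrate added 2 h at room temperature; 460/530 nm emission ratio fitted upward versus DMSO.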

[19] = Tanguay_ZF_120hpf_BRAI_legacy: (Legacy) Oregon State University Tanguay Lab 120 Hour Post-fertilization zebrafish Assay for Brain Malformation (AID 2283641)
Outline: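 Binary brightfield scoring of brain malformation at 120 hpf in Tropical 5D larvae held under static exposure at 28C (0.64% v/v DMSO), non-mortality endpoints skipped if dead. Positive control: 5uM trimethyltin chloride; fit versus DMSO.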

[20] = TOX21_p53_BLA_p2_viability: Viability Assessment in the Tox21 HCT-116 p53 Agonism Beta-lactamase Assay, Phase 2 (AID 2283591);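 further: compound exposure lasted 16 h at 37 °C; actives lower the ATP signal meaning cytotoxicity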
Outline: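 HCT116 p53-bla cells, 4000/well, dosed after 5 h plating (217-fold dilution of DMSO stocks) and incubated 16 h at 37C. Viability taken as cellular ATP by CellTiter-Glo luminescence after 30 min RT; signal loss marks cytotoxicity.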

Measured: AC50

Cellular tumor antigen p53 (Homo sapiens), sequence (P04637 whole entry, looked up): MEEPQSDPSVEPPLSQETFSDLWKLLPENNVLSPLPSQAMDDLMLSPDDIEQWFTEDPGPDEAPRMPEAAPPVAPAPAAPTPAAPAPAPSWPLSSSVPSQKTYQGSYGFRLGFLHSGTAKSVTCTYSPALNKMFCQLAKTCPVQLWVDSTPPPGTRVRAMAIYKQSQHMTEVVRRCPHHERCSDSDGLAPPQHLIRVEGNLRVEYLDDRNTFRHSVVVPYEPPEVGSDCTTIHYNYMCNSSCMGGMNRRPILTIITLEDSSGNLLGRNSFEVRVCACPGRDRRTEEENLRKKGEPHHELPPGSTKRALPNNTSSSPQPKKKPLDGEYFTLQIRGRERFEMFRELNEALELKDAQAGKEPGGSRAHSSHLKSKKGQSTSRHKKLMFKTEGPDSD

Cc1nc(N(C)C)nc(OC(=O)N(C)C)c1C
inactive: [1] | [2] | [3] | [4] | [5] | [6] | [7] | [8] | [9] | [10] | [11]

COP(=S)(OC)Oc1ccc([N+](=O)[O-])c(C)c1
not listed: [2] | [10] | [20]
inactive: all other assays above

CN=C=S
active: [2] 17.3 µM
not listed: [8] | [9] | [10] | [12]
inactive: all other assays above

CC(C)C1(C)N=C(c2ncccc2C(=O)O)NC1=O (stereo not given)
not listed: [12] | [20]
inactive: all other assays above

O=c1n(Cl)c(=O)n(Cl)c(=O)n1Cl
not listed: [7] | [8] | [10] | [12] | [14] | [15]
inactive: all other assays above

CC(C)Nc1nc(Cl)nc(NC(C)C)n1
not listed: [12] | [15] | [16] | [17] | [20]
inactive: all other assays above

CO/N=C(/C1=NOCCO1)c1ccccc1Oc1ncnc(Oc2ccccc2Cl)c1F
active: [1] 50 µM | [3] 33 µM | [13] 3.05 µM | [4] 2.4 µM | [6] 5.15 µM | [11] 0.936 µM
not listed: [8] | [10] | [12] | [20]
inactive: all other assays above

CC(C)NC(=O)N1CC(=O)N(c2cc(Cl)cc(Cl)c2)C1=O
active: [2] 14.8 µM
not listed: [20]
inactive: all other assays above

CSC(=O)c1c(C(F)F)nc(C(F)(F)F)c(C(=O)SC)c1CC(C)C
active: [3] 78.7 µM
not listed: [18] | [20]
inactive: all other assays above

COc1cc(Cl)c(OC)cc1Cl
not listed: [12] | [15] | [17] | [18] | [20]
inactive: all other assays above

CC(C)Oc1cccc(NC(=O)c2ccccc2C(F)(F)F)c1
active: [5] 48.7 µM | [7] 15.5 µM | [8] 50.4 µM | [9] 40.4 µM | [11] 48.1 µM | [19] 38.3 µM
not listed: [12] | [20]
inactive: all other assays above

CCOc1nc(C(Cl)(Cl)Cl)ns1
active: [2] 0.83 µM
not listed: [10] | [12] | [14] | [20]
inactive: all other assays above

Cc1c(COC(=O)[C@@H]2[C@H](/C=C(\Cl)C(F)(F)F)C2(C)C)cccc1-c1ccccc1
not listed: [10] | [12] | [20]
inactive: all other assays above

CC1(C)C(C(=O)OC(C#N)c2cccc(Oc3ccccc3)c2)C1(C)C (stereo not given)
not listed: [10] | [12] | [20]
inactive: all other assays above

CCSC(=O)N1CCCCCC1
not listed: [10] | [11] | [12] | [13] | [15] | [18] | [20]
inactive: all other assays above
